Shown are actives, neighbours in structure and some others; about 2.3% of the full set was active somewhere.
CHRM1 agonist: human M1 muscarinic receptor agonism | actives 0.33% (n = 360,000) | P11229 | CHO-K1 hM1, Fluo-8 calcium fluorescence, agonist mode; 0% DMSO, 100% acetylcholine EC100 | activation, % at 3 µM;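 active = activation above the run's mean compound activation plus 3 SD, cut at about 16% in these data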;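 also: peak over basal fluorescence ratio within a 140 s kinetic read after compound addition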
Target sequence (P11229 whole entry, looked up): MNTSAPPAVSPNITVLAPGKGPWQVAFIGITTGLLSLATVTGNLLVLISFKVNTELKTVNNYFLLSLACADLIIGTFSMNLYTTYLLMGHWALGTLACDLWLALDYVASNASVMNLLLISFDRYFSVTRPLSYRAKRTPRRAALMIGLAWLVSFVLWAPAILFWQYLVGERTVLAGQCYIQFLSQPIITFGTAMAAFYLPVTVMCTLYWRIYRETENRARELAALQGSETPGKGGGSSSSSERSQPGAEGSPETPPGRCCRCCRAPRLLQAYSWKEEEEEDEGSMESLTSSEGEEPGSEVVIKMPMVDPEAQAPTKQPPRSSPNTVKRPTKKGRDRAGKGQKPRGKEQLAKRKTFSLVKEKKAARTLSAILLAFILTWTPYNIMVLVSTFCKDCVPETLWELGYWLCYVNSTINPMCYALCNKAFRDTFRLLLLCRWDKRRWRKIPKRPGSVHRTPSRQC
CHO-K1 Ca PAM: M1 PAM counterscreen hit in parental CHO-K1 cells; ATP EC20, Fluo-8 calcium fluorescence; 0% at ATP EC20, 100% at ATP max; activation, % at 3 µM; actives 0.02% (n = 360,000);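 active = activation above the run cutoff, the mean activation of all test compounds plus 3 SD, cut at about 40% in these data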;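 also: peak over basal fluorescence ratio in a 140 s read after ATP addition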
M1 ag parental: nonselective activator or artifact in parental CHO-K1 cells; Fluo-8 calcium fluorescence; scaled to maximal ATP response, vehicle zero; actives 0.48% (n = 360,000); AID 602248; activation, % at 3 µM; in the data active = activation above about 15%;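 also: untransfected CHO-K1 host cells lacking M1 receptor as counterscreen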
CHRM1 antagonist: human CHRM1 antagonism; AID 588852; P11229; actives 1.3% (n = 360,000); inhibition, % at 3 µM; CHO-K1 hM1, Fluo-8 calcium fluorescence, ACh EC80 antagonist;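 active = percent inhibition above its own plate's cutoff, namely the mean of that plate's compound wells plus 3 SD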;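 also: peak over basal fluorescence ratio during 140 s after agonist addition; 0% = ACh EC80 plus DMSO and 100% = DMSO alone without agonist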
CHRM1 PAM: human CHRM1 positive allosteric modulation | P11229 | actives 0.088% (n = 360,000) | AID 588819 | CHO-K1 hM1, Fluo-8 calcium fluorescence, ACh EC20; 0% = ACh EC20, 100% = maximal ACh | activation, % at 3 µM; in the data active = activation above about 19%, passing the limit was not always enough
CHO-K1 Ca antag: M1 antagonist counterscreen hit in parental CHO-K1 cells; ATP-induced calcium, Fluo-8 fluorescence; actives 0.6% (n = 360,000); inhibition, % at 3 µM;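 active = inhibition above a per-plate cutoff, the plate's mean sample inhibition plus 3 SD, cut at about 24% in these data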;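 also: 0% = DMSO plus EC80 ATP and 100% = DMSO alone without ATP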
* = called active by the depositor.

SMILES | CHRM1 agonist | CHO-K1 Ca PAM | M1 ag parental | CHRM1 antagonist | CHRM1 PAM | CHO-K1 Ca antag
Cc1c(Br)c([N+](=O)[O-])nn1C(C)C(=O)NCc1ccco1 (configuration not stated) | -8 | 5 | 0 | 3 | 6 | -2
C[C@@H](CSc1ccccc1)CN1CC[C@H](NC(=O)OCc2ccccc2)CCC1=O | 1 | 16 | 5 | 5 | 4 | -7
CCn1c(CC(C)C)n[nH]c1=S | -4 | 8 | 0 | 4 | 5 | -5
Cc1ccc(OS(=O)(=O)c2c(C)nn(C)c2Cl)c(C)c1 | -6 | -23 | -1 | 62* | -23 | 9
Cc1cc(C(=O)COC(=O)c2n[nH]c(=O)c3ccccc23)c(C)n1C | -1 | -7 | 0 | 28* | -12 | 6
Cc1ccc(-n2sc3cc(F)ccc3c2=O)c(C)c1 | 18* | -2 | 15 | -9 | -4 | 0
C[C@@]12C(=O)Nc3cc(Cl)ccc3C(=O)N1[C@H]1c3ccccc3OC[C@@H]1[C@@H]2c1ccccc1 | -4 | -14 | 0 | 33* | -24 | 3
COCCNC(=O)c1cc2cc(Cl)cc(Cl)c2oc1=O | -2 | 14 | 1 | -5 | 6 | -15
O=C(c1cc(N2C(=O)C3C4CCC(C4)C3C2=O)ccc1Cl)N1CCN(c2ccccc2)CC1 (configuration not stated) | -5 | 10 | 23* | 7 | -8 | -1
CC(=O)Nc1ccc2c(c1)CN(c1cc(C)ccc1C)CO2 | 2 | -14 | 8 | 2 | -4 | 25*
COc1ccc(NC(=O)c2ccc(COc3ccccc3Br)o2)c(OC)c1 | -1 | 36 | 1 | -14 | 16 | -6
CCc1cc(C(=O)NCC(c2ccco2)N2CCCCC2)sc1C (configuration not stated) | -9 | -16 | -1 | 29* | -19 | 1
Cc1ccc(NS(=O)(=O)c2ccc(-n3cccn3)cc2)cc1Cl | -3 | 3 | 2 | -4 | 2 | 0
COc1ccc(/C=C/C(=O)NC(=S)NCC2CCCO2)cc1 (configuration not stated) | -6 | 6 | 4 | 6 | -1 | 2
CC(=O)Nc1cccc(Nc2cc(C)nn2C)c1 | -3 | 8 | 0 | -1 | 6 | 10
O=C(NCCN1CCOCC1)N1c2ccccc2Sc2ccccc21 | -5 | 9 | 2 | 62* | -24 | 7
COC(=O)C1CCc2c(ccc3c2CCCC3)C1=O (configuration not stated) | -6 | 7 | -1 | -18 | 8 | 2
COCC1CCCN(C(=O)c2cc(COc3ccc4ncccc4c3)on2)C1 (configuration not stated) | 9 | -4 | 14 | 35* | -11 | 25*
COC(=O)Cn1nc(-c2ccc(C)c(S(=O)(=O)N(C)C)c2)c2ccccc2c1=O | -2 | 8 | 0 | -10 | 7 | 1
CCC1c2ccc(C)n2CCN1C(=O)Nc1ccc(F)cc1 (configuration not stated) | -3 | -7 | 7 | 6 | -3 | 26*
CCCCCCn1c(CN2CCN(CCO)CC2)nc2c1c(=O)n(C)c(=O)n2C | -5 | -7 | 0 | -9 | 4 | 24*
O=S1(=O)[C@H]2C[C@@H]3C=C[C@]2(CN1Cc1ccc(C(F)(F)F)cc1)O3 | -4 | 7 | 0 | -3 | 4 | -3
COc1ccc(N2CCN(C(=O)COC(=O)c3oc4ccc(OC)cc4c3C)CC2)cc1 | 0 | -9 | 16* | 14 | -12 | 5
Cc1ccc(NC(=S)N2CCN(S(=O)(=O)c3ccc(F)cc3)CC2)cc1 | -1 | -6 | 0 | -1 | 7 | -5
O=C1c2ccccc2C(=O)N1CCSC(=S)N1CCOCC1 | -4 | 8 | 0 | -13 | 5 | -16
SMILES | CHRM1 agonist | CHO-K1 Ca PAM | M1 ag parental | CHRM1 antagonist | CHRM1 PAM | CHO-K1 Ca antag
COC(=O)Nc1ccc(S(=O)(=O)N2CCCC(C(=O)N3CCOCC3)C2)cc1 (configuration not stated) | -2 | 13 | 1 | -11 | 7 | -11
COC1CCN(Cc2c(C(=O)N3CCN(C4CCCCC4)CC3)nc3ccccn23)CC1 | 10 | -22 | 1 | -4 | -1 | 1
COc1ccc(C(=O)NCCc2nnc(SCC(=O)Nc3ccccc3F)n2C)cc1 | -5 | 3 | 0 | -7 | 2 | -13
COCCCNC(=O)C1c2ccccc2Oc2ccccc21 | -5 | 2 | 1 | -4 | 1 | 2
COC(=O)/C(=C\C=C\c1ccccc1)NC(=O)c1ccccc1 | -4 | -9 | 3 | -4 | -3 | 29*
CC(=O)Nc1cccc(-c2nc3ccccc3s2)c1 | -5 | 3 | 21* | 6 | -2 | 14
CC1(C(=O)NCc2cccc3ccccc23)CCN1Cc1cccc2c1OCO2 (configuration not stated) | -4 | 15 | 0 | -8 | 2 | -11
O=C(NC1CCCCC1)C(c1ccccc1)N1CCCC1 (configuration not stated) | -6 | 4 | 0 | 80* | -26 | -3
CCc1ccc(OCc2nnc(SCCN3CCOCC3)n2CC)cc1 | -6 | 1 | 0 | 63* | -23 | 3
COc1ccc(-c2c[n+]3c4n2CCCCC4=C(c2ccc(Br)cc2)C3)cc1 | -15 | 15 | 0 | 35* | -28 | -18
O=C(Nc1ccc(F)cc1)C(NC1CCCCC1)c1ccccc1 (configuration not stated) | -8 | -15 | 0 | 60* | -26 | 5
S=C(NCc1ccccc1)Nc1ccc(Cl)cc1 | -6 | -4 | 12 | 17 | -23 | 22
O=C1NC2c3c(Cl)sc(Cl)c3C(=O)C2O1 (configuration not stated) | 5 | 4 | 0 | -28 | 28* | -8
CCOC(=O)N1CCC(N(CCN(C)C)C(=S)Nc2ccc(F)c(Cl)c2)CC1 | -10 | -12 | 0 | 2 | -1 | 27*
CCN1CCN(c2ncnc3sc(C)c(-c4ccccc4)c23)CC1 | -11 | -22 | 2 | 29* | -16 | -13
C#CCCCCCCC#CCN(C)C | 41* | -14 | 0 | 21 | -17 | 26*
Cc1cc(C(=O)COC(=O)/C=C/c2ccco2)c(C)n1C | -2 | 22 | 1 | -9 | 8 | -18
CC1CN(C(=O)CCc2cc(C(C)(C)C)c(O)c(C(C)(C)C)c2)CC(C)O1 (configuration not stated) | -2 | -6 | 3 | 18 | -6 | 27*
CCNC(=S)N/N=C/c1ccc(OCC(=O)Nc2ccc(OC)cc2)c(OC)c1 | -1 | -9 | 7 | 39* | -16 | 20
CCCCNC(=O)C1(C)CCCCN1Cc1ccc2ccccc2c1 (configuration not stated) | -6 | -4 | 0 | -2 | 5 | 6

Assay outcomes (PubChem BioAssay)
